# Screening results: PubChem BioAssay, several laboratories
# AMPAR-TARP mod = modulates AMPAR-stargazin complexes. 40,000 tested, 3.5% active. calls only at 30 µM. HEK293 GluA2+stargazin, membrane potential dye (FDSS), glutamate EC50; hits were called plate by plate, in both directions. O88602+P19491;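 active = any of four per-well response measures lying three or more SD from its plate-wide compound average, in either direction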
# GIRK2 act = Activators of human GIRK2-containing channels; activation (% efficacy), % for hits at 75 µM; P48051; HEK293 GIRK2/NPY4 cells, thallium flux fluorescence; 34,000 tested, under 10 active;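 active = primary screen hit, no activity in plain HEK293 cells, and in GIRK2-only cells above 5% efficacy rising with concentration; inactive = the rest, including fluorescent compounds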;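 note: efficacy is normalized control-subtracted fluorescence 15 s after thallium addition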
# Target sequence (P48051 whole entry, looked up): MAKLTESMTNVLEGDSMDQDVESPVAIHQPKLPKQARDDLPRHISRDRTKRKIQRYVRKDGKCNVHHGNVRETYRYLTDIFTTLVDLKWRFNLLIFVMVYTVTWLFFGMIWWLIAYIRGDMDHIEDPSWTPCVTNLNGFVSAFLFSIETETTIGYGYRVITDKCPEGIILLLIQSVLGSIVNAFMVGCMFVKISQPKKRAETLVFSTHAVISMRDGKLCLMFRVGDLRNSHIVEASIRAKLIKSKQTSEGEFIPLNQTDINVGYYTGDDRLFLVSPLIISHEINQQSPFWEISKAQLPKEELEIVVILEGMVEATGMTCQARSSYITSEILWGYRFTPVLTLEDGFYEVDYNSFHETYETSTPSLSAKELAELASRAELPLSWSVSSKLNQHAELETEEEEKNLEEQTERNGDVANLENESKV
# The depositor's hits bear a star; i = inactive; · = no result given; + = active, no number. Only a selection was taken, and hits are over-represented in it overall.
SMILES,AMPAR-TARP mod,GIRK2 act
c1ccc(-c2nnc(-c3ccncc3)o2)cc1,i,·
COC(=O)c1ccc(NC(=O)c2cc(=O)c(OC)co2)cc1,i,i
O=C(NCCS(=O)(=O)N1CCN(CCc2ccccc2)CC1)C1CCCC1,i,i
COCCCn1c(N)c(S(=O)(=O)c2cc(C)ccc2C)c2nc3ccccc3nc21,i,i
O=C(Nc1cc2c3c(c1)CC(=O)N3CCC2)c1cnccn1,+,i
NS(=O)(=O)c1ccc(CCNC(=O)C2COCC(=O)N2Cc2ccccc2)cc1 (stereo unspecified),i,i
O=C(NCCS(=O)(=O)N1CCN(c2ncccn2)CC1)c1cccc(F)c1,i,i
CCSc1nnc(NC(=O)c2nn(-c3ccc(F)cc3)cc2OC)s1,i,i
O=C(NCC(O)C1CCCCC1)C(=O)Nc1ccc(F)c(F)c1 (stereo unspecified),·,i
Cc1nc(NCC2CCCO2)nc(NCc2ccccc2)c1[N+](=O)[O-] (stereo unspecified),i,i
Cc1cccc(NC2SC(=O)N(C(C)C)C2=O)c1 (stereo unspecified),i,i
CCc1nc2sc(C(c3cccc(Cl)c3)N3CCCC3)c(O)n2n1 (stereo unspecified),i,i
COc1cccc(C(CNC(=O)C2CCN(S(C)(=O)=O)CC2)N2CCOCC2)c1 (stereo unspecified),i,i
Cc1nnsc1C(=O)N1CCN(c2ccc(-c3ccccn3)nn2)CC1,i,i
COc1ccc(-c2ccc(=O)n(CCNC(=O)c3ccc(S(=O)(=O)N4CCCCC4)cc3)n2)cc1,+,·
CC(Oc1ccccc1F)C(=O)N1CCN(c2ccc3nnc(-c4ccco4)n3n2)CC1 (stereo unspecified),+,i
CCC(O)c1nc2ccccc2n1CCOc1ccccc1 (stereo unspecified),+,·
Cc1cc([N+](=O)[O-])ccc1NC(=O)c1ccc(=O)n(Cc2cccc(C(F)(F)F)c2)c1,+,i
O=C(Cc1cc(-c2ccc3c(c2)OCCO3)on1)NCc1ccccc1,+,i
CCC(=O)Nc1sc(SCC(N)=O)nc1-c1ccccc1,i,i
CSc1ccccc1C(=O)N(C(=O)N1CCCCC1)c1ccc(Cl)cc1,i,·
COC(=O)c1sc2ccccc2c1NC(=O)C1CCCCC1,+,·
CCN1CC(c2nc3ccccc3n2Cc2ccc(Cl)cc2Cl)CC1=O (stereo unspecified),+,·
CCCc1nnsc1C(=O)N1CCN(Cc2nc(-c3ccc(F)cc3)cs2)CC1,+,i
COc1cc(NC(=O)Nc2ccc(CN3CCN(C)CC3)cc2)cc(OC)c1OC,i,i
SMILES,AMPAR-TARP mod,GIRK2 act
COc1ccc(OC)c(-c2ccc(=O)n(CC(=O)Nc3cccc(C)c3)n2)c1,i,i
O=C(NCc1ccsc1)c1cccc(C(F)(F)F)c1,+,i
COc1ccc(-c2nnc3ccc(OCCNC(=O)Nc4ccc(Cl)cc4)nn23)cc1,i,i
COC(=O)c1sccc1S(=O)(=O)N(CC(=O)Nc1ccccc1)c1ccccc1,i,i
COCCn1c(=S)[nH]c2cc(C(=O)N3CCc4ccccc4C3)ccc2c1=O,+,i
COc1ccc(OC)c(-c2n[nH]c(C(=O)O)c2C)c1,i,i
CC(C)N(CC#CCNS(=O)(=O)c1ccc(OC(F)(F)F)cc1)C(C)C,+,·
Cc1ccc(OCCCCn2c(CNC(=O)c3ccco3)nc3ccccc32)cc1,·,i
CCOc1ccc(N2C(=O)/C(=C\c3ccc(O)cc3)SC2=S)cc1,+,·
COCCN1CCC(CNC(=O)C2CCN(S(C)(=O)=O)CC2)CC1,·,i
COC(=O)C1=C(CS(=O)(=O)c2ccccc2)NC(=O)NC1c1ccc(OC)c(OC)c1 (stereo unspecified),+,·
O=C(NCCc1ccccc1)N1CCC(c2nnc(C3CC3)o2)CC1,i,·
Cc1cccn2c(=O)c3cc(C(=O)N(C)C)n(Cc4ccccc4)c3nc12,i,i
O=C(NCC1(O)CCc2ccccc21)Nc1ccccc1Cl (stereo unspecified),i,i
C=CCN1C(=O)SC(CC(=O)Nc2ccc(Br)cc2)C1=O (stereo unspecified),+,i
CCC(CC)C(=O)N1CCN(c2ncnc3c2nnn3-c2cccc(OC)c2)CC1,+,·
Cc1cccc(-c2ccc(/C=C3\C(=O)SC(=S)N3CCCC(=O)O)o2)c1,+,i
CCCNC(=O)Cn1nc(-c2ccc(F)cc2)c2sc(C)nc2c1=O,i,i
O=C(/C=C/c1ccccc1)NCC1CCN(Cc2ccsc2)CC1,+,i
COC(=O)c1ccccc1-n1c(=O)c2ccccc2c2ccccc2c1=O,i,·
O=C(CCc1csc(NS(=O)(=O)c2ccc(F)cc2)n1)Nc1ccc(Cl)cc1,+,i
O=C(CCS(=O)(=O)c1ccccc1)N(Cc1ccccn1)Cc1ccco1,·,i
O=C(CC1CCCC1)Nc1nc(CSCc2ccc(F)cc2)cs1,+,i
O=C(c1ccccc1)c1ccc(OCC(O)CN2CCN(c3ccccc3F)CC2)cc1 (stereo unspecified),i,i
CC(=O)OC(Cn1nc(C)cc1C)Cn1c2ccccc2c2ccccc21 (stereo unspecified),i,i
SMILES,AMPAR-TARP mod,GIRK2 act
NCC(O)COCC1COc2ccccc2O1 (stereo unspecified),i,i
Cc1ccc(S(=O)(=O)c2c(C)nn(C(C)(C)C)c2OC(=O)c2cccc(C)c2)cc1,i,·
COc1ccc(S(=O)(=O)Nc2nc(C(=O)Nc3ccc(Cl)cc3)cs2)cc1,i,i
COc1ccc(Cl)c2sc(N(CC3CCCO3)C(=O)C3CCCC3)nc12 (stereo unspecified),i,·
O=S(=O)(NCC(O)c1ccsc1)c1ccc(F)c(Cl)c1 (stereo unspecified),i,i
O=C(c1cccs1)N(C(=O)N1CCCCC1)c1cccc(Cl)c1,i,i
COc1ccc(C(=O)NCC(O)c2ccsc2)cc1 (stereo unspecified),i,i
Cc1ccc(NC(=O)C(=O)NCc2ccc3c(c2)OCO3)cc1N1CCCC1=O,i,i
CCCc1cc2c(=O)c(-c3ccc4c(c3)OCCO4)coc2cc1OC(=O)N1CCOCC1,i,·
O=C(Cn1nc(S(=O)(=O)c2ccccc2)ccc1=O)Nc1ccccc1F,i,i
COC(=O)c1ccccc1NC(=O)CS(=O)(=O)c1cccs1,i,i
COc1ccc(-c2nnc(NC(=O)Cc3ccc(SC)cc3)o2)c(OC)c1,+,·
Cc1ccnc(Nc2ccc(N3CCN(C(=O)c4c(F)cccc4Cl)CC3)nn2)c1,·,i
Cc1nnc2ccc(N3CCN(S(=O)(=O)c4ccccc4C(F)(F)F)CC3)nn12,i,i
COc1ccc(CCS(=O)(=O)NCC2CCN(Cc3cccs3)CC2)cc1,·,i
CC(C)Sc1cccc(C(=O)Nc2nnc(-c3cccs3)o2)c1,i,·
Cc1noc(C)c1S(=O)(=O)NC1(c2nc(-c3cnccn3)no2)CCCCC1,i,i
N#C/C(=C\c1ccc(O)cc1)c1nc2ccccc2s1,i,·
